From PubChem BioAssay
ABCB6 inh MLPCN – human ABCB6 transporter inhibition. K562-ABCB6 porphyrin accumulation, flow cytometry, 1 h; stronger effect = lower value. fluorescence ratio to DMSO, % at 10 µM. 360,000 tested, 0.19% active. AID 602162;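 active means fluorescence ratio to DMSO below 75%, the collection mean minus 3 SD; inconclusive means too few cells collected in the well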;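 further: signal is porphyrin accumulated inside mitochondria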
NOD2 RIPK2 PPI – NOD2-RIPK2 protein interaction inhibition. O43353. CHO BLA complementation NOD2-RIPK2, CCF4 ratio. inhibition, % at 4.98 µM. 360,000 tested, 0.38% active. AID 624267; in the data active means inhibition above about 21%
Target sequence (O43353 whole entry, looked up): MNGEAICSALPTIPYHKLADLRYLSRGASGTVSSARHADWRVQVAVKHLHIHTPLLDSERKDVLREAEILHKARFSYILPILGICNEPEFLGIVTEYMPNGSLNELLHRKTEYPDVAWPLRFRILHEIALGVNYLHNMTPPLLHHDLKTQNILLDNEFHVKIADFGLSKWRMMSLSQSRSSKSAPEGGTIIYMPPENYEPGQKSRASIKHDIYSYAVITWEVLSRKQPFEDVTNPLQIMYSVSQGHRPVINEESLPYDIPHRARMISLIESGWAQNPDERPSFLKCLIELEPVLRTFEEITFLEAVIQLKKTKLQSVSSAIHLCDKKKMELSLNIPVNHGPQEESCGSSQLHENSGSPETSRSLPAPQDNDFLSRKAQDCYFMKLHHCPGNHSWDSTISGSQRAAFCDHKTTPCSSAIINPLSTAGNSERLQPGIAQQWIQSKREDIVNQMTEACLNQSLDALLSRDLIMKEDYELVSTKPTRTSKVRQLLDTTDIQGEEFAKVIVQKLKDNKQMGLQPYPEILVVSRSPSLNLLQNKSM
Myeloid diff MLP – promotes myeloid progenitor differentiation; 360,000 tested, 1% active; ER-HoxA9 myeloid progenitors, lysozyme-GFP differentiation, flow cytometry; calls only at 10 µM; AID 624256;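 active means normalized GFP-positive differentiation at or above the plate's own cutoff, the solvent-only control mean plus 3 SD; inconclusive means no clear call, values can overlap the other calls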;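 further: cells exposed to compound for four days before flow analysis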
TLR4-MyD88 BLA – blocks binding of human TLR4 to MyD88; 200,000 tested, 0.18% active; HeLa CL3-4 TLR4/MyD88 BLA complementation, FRET ratio; O00206+Q99836; inhibition, % at 8.4 µM; in the data active means inhibition above about 25%
TLR9-MyD88 inh – blocks human TLR9 binding to MyD88; Q9NR96+Q99836; CHO BLA complementation TLR9-MyD88, CCF4 FRET ratio; inhibition, % at 4.98 µM; 340,000 tested, 0.21% active; AID 504734;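 active means inhibition above the mean over all tested compounds plus 3 SD, cut at about 21% in these data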
Numbers stand for hits; i = inactive; ? = inconclusive; nt = no result given; + = active, no number; ! = repeats disagree. Hits are enriched below; roughly 1.7% of the tested compounds scored in any of these assays.

SMILES	ABCB6 inh MLPCN	NOD2 RIPK2 PPI	Myeloid diff MLP	TLR4-MyD88 BLA	TLR9-MyD88 inh
Cc1cc2oc(=O)ccc2cc1[N+](=O)[O-]	i	i	i	nt	i
CS(=O)(=O)c1[nH]nc(-c2ccccc2)c1C#N	i	i	i	nt	i
Nc1ccccc1O	i	i	i	nt	i
CN1CCN(S(=O)(=O)NC[C@H]2O[C@@H](n3cnc4c(N)ncnc43)[C@H](O)[C@@H]2O)CC1	i	i	+	nt	i
COc1cc2ncnc(NCc3cccc(Cl)c3)c2cc1OC	i	i	+	i	i
O=C(OCc1ccccc1)N1CCC2CC1c1ccc(Cl)cc12 (centres undefined)	i	i	+	nt	i
Cc1csc(=O)n1CC(=O)OCC(=O)NNC(=O)c1ccc(Cl)cc1	i	i	i	nt	i
Fc1ccc(/C=N/NC2=Nc3cccc4cccc2c34)cc1	i	i	+	i	i
O=C(CNC(=O)[C@@H]1Cc2ccccc2CN1)Nc1ccc2c(c1)OCO2	i	i	+	nt	i
Clc1ccc(-c2nc3ccccn3c2CN2CCOCC2)cc1	i	i	+	i	i
COC(=O)C1=C(C)Nc2sc(C(N)=O)c(N)c2C1c1ccncc1 (centres undefined)	i	i	i	i	i
CCC(C)COC(=O)C(C#N)c1nc2ccccc2nc1N1CCCCC1 (centres undefined)	i	i	i	i	i
CC(C)CCN1C(N(C)C)=NC[C@@H]1C	i	i	i	nt	i
Cc1c(C)c2ccc(OS(C)(=O)=O)c(C)c2oc1=O	69	i	i	i	i
CC1=C(n2nnc([N+](=O)[O-])n2)C(c2cccnc2)C(C#N)=C(N)O1 (centres undefined)	i	i	i	i	i
CN(CC(=O)Nc1ccccc1Cl)C(=O)Cn1cnc2ccc(Cl)cc2c1=O	i	i	i	nt	i
O=C(C1CCC1)N1CCc2cc(S(=O)(=O)NCC3COc4ccccc4O3)ccc21 (centres undefined)	i	i	i	i	i
Cc1ccc(S(=O)(=O)N2CCN(C(=O)c3ccccc3)CC2)cc1	i	i	+	i	i
CC1(C)Cc2ccccc2C2=NNC(=O)C2=N1	i	i	+	i	i
O=C(CCn1ccnc1)Nc1ccc2ccccc2c1	i	i	i	i	i
CCOC(=O)N1CCN(/C=C(\C#N)c2nc3ccccc3s2)CC1	i	i	i	i	i
O=C(O)CC(NC(=O)Cc1ccc(Cl)cc1)c1ccco1 (centres undefined)	nt	nt	nt	i	nt
Nc1ccc(-c2nc3ccc(C(=O)O)cc3s2)cc1	i	i	i	i	i
Cc1nn(-c2cc(N3CCCC3)ccc2[N+](=O)[O-])c(=O)c2ccccc12	i	i	i	i	i
COc1cc(CN2CCc3c([nH]c4ccccc34)C2)cc(OC)c1	i	i	+	nt	i
SMILES	ABCB6 inh MLPCN	NOD2 RIPK2 PPI	Myeloid diff MLP	TLR4-MyD88 BLA	TLR9-MyD88 inh
CC[n+]1c(/C=C/C=C/N(C(C)=O)c2ccccc2)sc2ccccc21	i	i	+	i	i
OCC(O)C1OC(Nc2ccc(Cl)cc2)C(O)C1O (centres undefined)	i	i	+	nt	i
O=C(Nc1ccc(CN2CCS(=O)(=O)CC2)cc1)c1ccc(Cl)cc1	i	i	i	nt	i
Cc1oc(C)c2c(=O)ccc3c(c12)OC(N)=C(C#N)C3c1ccccc1Cl (centres undefined)	i	i	+	i	i
O=C1CCC(=O)N1c1ccccc1	i	i	i	nt	i
O=[N+]([O-])c1ccc(COP(=O)(O)OCc2ccc([N+](=O)[O-])cc2)cc1	i	i	+!	nt	nt
C[C@H](NC(=O)[C@@H]1Cc2ccccc2CN1)C(=O)Nc1ccc2c(c1)OCO2	i	i	i	nt	i
N/C(=N\OC(=O)COc1ccc(Br)cc1)c1ccncc1	i	i	i	i	i
O=C(O)/C(=C\c1ccc2ccccc2c1)c1cccc2ccccc12	i	i	i	nt	i
N#C/C(=C/C1=C(N2CCOCC2)C(=C/c2ccc(Cl)cc2Cl)/CC1)C(=O)Nc1ccccc1F	i	i	+	nt	i
Cc1ccc([C@H]2C[C@H](O)[C@@H](n3cc(COC(=O)c4ccccc4)nn3)CN2Cc2cccs2)cc1	i	i	i	nt	i
Cc1ccc(/C=N/N2C(=O)c3ccccc3NC2c2ccc(C)cc2)cc1 (centres undefined)	i	i	+	i	i
O=C1OCC(CO)(CO)N=C1NNc1ccc(Cl)c(Cl)c1	i	i	i	i	i
Cc1c(-c2ccc(OCc3ccccc3)cc2)nc2ccccc2c1C(=O)O	i	i	+	nt	i
COC1=CC(=O)C=C(OC)C1=O	i	21.9	?	nt	i
CCC(=O)NC(c1ccc(C)cc1)c1cc([N+](=O)[O-])c2cccnc2c1O (centres undefined)	i	i	i	i	i
COc1cccc(C(=O)N2CCC[C@H]2C(=O)N2CCC[C@H]2C(=O)NCc2ccccn2)c1	i	i	i	nt	nt
Cc1ccccc1OCC(=O)NCC(c1cccs1)N1CCOCC1 (centres undefined)	i	i	i	nt	i
CC(=O)Nc1ccc(/C=C/c2ccc3cccc([N+](=O)[O-])c3n2)cc1	i	i	+	nt	i
Cc1ncsc1C(=O)N1N=C2/C(=C/c3ccccc3)CCCC2C1c1ccccc1 (centres undefined)	i	i	i	i	i
O=C(CN(c1cccc(C(F)(F)F)c1)S(=O)(=O)c1ccc(Cl)c([N+](=O)[O-])c1)NCc1ccccc1	i	i	i	i	i
O=C(NCc1ccncc1)C(=O)NC1CC1	i	i	i	i	i
CC(=O)Nc1ccc(S(=O)(=O)N(C)CC(=O)OC(C)C(=O)N(C)Cc2ccccc2)cc1 (centres undefined)	i	i	i	nt	i
Cc1ccc(-c2nc3cc(NC(=O)C(C)C)ccc3o2)cc1	i	i	+	i	i
CCOC(=O)CNc1nc(C(C)(C)C)nc2c1nnn2Cc1ccccc1	i	i	i	nt	i
SMILES	ABCB6 inh MLPCN	NOD2 RIPK2 PPI	Myeloid diff MLP	TLR4-MyD88 BLA	TLR9-MyD88 inh
CCCn1cc(S(=O)(=O)c2ccc(F)cc2)c(=O)c2cc(OCC)ccc21	i	i	+	nt	i
Cc1cccc(NC(=O)CCNC(=O)c2ccc(Br)cc2)c1C	i	i	i	nt	i
O=C(CNC(=O)[C@@H]1Cc2ccccc2CN1)NCc1ccco1	i	i	+	nt	i
CCc1sc(NC(C)=O)nc1-c1ccccc1	i	i	i	i	i
CCc1ccc2nc(SCC(=O)N3CC(=O)Nc4ccccc43)c(C#N)cc2c1	i	i	+	i	i
COCCn1c(=O)[nH]c(=O)c2c1nc(-c1ccc(-c3ccc(Cl)cc3[N+](=O)[O-])o1)n2Cc1ccccc1	i	i	i	i	i
CC(/C=N/NC(=O)c1nn(C)c(C)c1Br)=C\c1ccccc1	i	i	i	i	i
N#CC1(NC(=O)COC(=O)c2cc(O)c3ccccc3c2O)CCCCC1	i	i	+	nt	i
O=C1C=CC(=O)N1c1ccccn1	i	i	i	nt	i
Cc1ccc2nc3c(cc(C(=O)NCCc4ccccc4)c(=N)n3CCN3CCOCC3)c(=O)n2c1	i	i	+	nt	i
COc1cccc(C2C=C(c3cccs3)Nc3ncnn32)c1OC (centres undefined)	i	48	i	i	45
